The record followed here is PubChem BioAssay (EPA / NIEHS).

Common to all, as to conditions: mRNA level, 48 h; actives raise or lower the signal
Read-out in assay [1]: Glutamate-cysteine ligase catalytic (GCLC), GCLC (gene 2729)
As to the kind of experiment: LTEA_HepaRG_GCLC: Life Technologies and Expression Analysis (LTEA) Assay for Glutamate-cysteine ligase catalytic (GCLC) using HepaRG (AID 2283498). In outline:
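Oxidative-stress marker GCLC is measured as mRNA change in human HepaRG liver cells after 48 h chemical treatment in 0.5% DMSO, eight concentrations from 100 uM. Activity is fitted bidirectionally against vehicle.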

Read-out in assay [2]: growth arrest and DNA damage 45 (GADD45G), GADD45G (gene 10912)
The assay is described as follows: LTEA_HepaRG_GADD45G: Life Technologies and Expression Analysis (LTEA) Assay for growth arrest and DNA damage 45 (GADD45G) using HepaRG (AID 2283499). In short, it runs like this:
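Gain or loss of GADD45G mRNA, quantified by TaqMan qRT-PCR against three housekeeping genes, is fitted in both directions relative to 0.5% DMSO. Human HepaRG cultures receive test chemical for 48 h at up to 100 uM.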

Read-out in assay [3]: Glutamate-cysteine ligase regulatory (GCLM), GCLM (gene 2730)
As to the kind of experiment: LTEA_HepaRG_GCLM: Life Technologies and Expression Analysis (LTEA) Assay for Glutamate-cysteine ligase regulatory (GCLM) using HepaRG (AID 2283500). In outline: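 HepaRG, 48 h dosing, 100 uM top, half-log x8, 0.5% DMSO vehicle. Readout: GCLM mRNA by TaqMan qRT-PCR, housekeeping-normalized (ACTB/GAPDH/POLR2A). Curves fit bidirectionally vs DMSO baseline.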

Read-out in assay [4]: Glutathione S-transferase M3 (GSTM3), GSTM3 (gene 2947)
The assay is described as follows: LTEA_HepaRG_GSTM3: Life Technologies and Expression Analysis (LTEA) Assay for Glutathione S-transferase M3 (GSTM3) using HepaRG (AID 2283501). In outline: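 HepaRG, plated 48 h, then serum-free induction medium; test chemical 48 h, duplicate; 100 uM top, half-log x8, 0.5% DMSO. Read-out: GSTM3 mRNA (TaqMan qRT-PCR, Fluidigm array). Bidirectional fit vs DMSO.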

Read-out in assay [5]: Heat shock 70 kDa protein 1 (HSPA1A), gene 3303
As to the kind of experiment: LTEA_HepaRG_HSPA1A: Life Technologies and Expression Analysis (LTEA) Assay for Heat shock 70 kDa protein 1 (HSPA1A) using HepaRG (AID 2283502). In short, it runs like this:
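HepaRG, 48 h exposure, 8-pt half-log CRC from 100 uM in 0.5% DMSO, duplicates. Readout: TaqMan qRT-PCR of HSPA1A mRNA, housekeeping-normalized (ACTB/GAPDH/POLR2A). Bidirectional fit vs 0.5% DMSO baseline.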

Read-out in assay [6]: Hypoxia-inducible factor 1-alpha (Homo sapiens) (UniProt Q16665)
The assay is described as follows: LTEA_HepaRG_HIF1A: Life Technologies and Expression Analysis (LTEA) Assay for Hypoxia-inducible factor 1 (HIF1A) Trancription factor using HepaRG (AID 2283503). In outline: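 Gain- or loss-of-signal HIF1A mRNA changes are fitted against a DMSO baseline. HepaRG cultures receive eight concentrations, highest 100 uM, for 48 h in serum-free induction medium with 0.5% DMSO.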

Read-out in assay [7]: 3-Hydroxy-3-Methylglutaryl-CoA Synthase 2 (HMGCS2), HMGCS2 (gene 3158)
The assay is described as follows: LTEA_HepaRG_HMGCS2: Life Technologies and Expression Analysis (LTEA) Assay for 3-Hydroxy-3-Methylglutaryl-CoA Synthase 2 (HMGCS2) using HepaRG (AID 2283504). In outline: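 HepaRG, plated 48 h then switched to serum-free induction media; cmpd 8-pt, max 100 uM, 1/2-log, 0.5% DMSO, n=2, 48 h. HMGCS2 mRNA by Fluidigm TaqMan qRT-PCR, ACTB/GAPDH/POLR2A norm; bidirectional fit vs DMSO.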

Read-out in a further assay: HGF (gene 3082)
The assay is described as follows: LTEA_HepaRG_HGF: Life Technologies and Expression Analysis (LTEA) Assay for Hepatocyte Growth Facto (HGF) using HepaRG (AID 2283505). In short, it runs like this: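 Read-out is HGF transcript level by qRT-PCR, normalized to three housekeeping genes, fitted bidirectionally against 0.5% DMSO vehicle. Human HepaRG cells received test chemicals for 48 h at up to 100 uM.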

Read-out in assay [8]: Insulin Like Growth Factor 1 (IGF1), IGF1 (gene 3479)
As to the kind of experiment: LTEA_HepaRG_IGF1: Life Technologies and Expression Analysis (LTEA) Assay for Insulin Like Growth Factor 1 (IGF1) using HepaRG (AID 2283506). In outline: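 qRT-PCR readout of IGF1 mRNA, normalized to three housekeeping genes, after 48 h chemical exposure of HepaRG cells. Concentrations: 8-point half-log series, top 100 uM, 0.5% DMSO vehicle. Gain or loss fitted against DMSO baseline.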

Read-out in assay [9]: Intercellular Adhesion Molecule 1 (ICAM1), ICAM1 (gene 3383)
As to the kind of experiment: LTEA_HepaRG_ICAM1: Life Technologies and Expression Analysis (LTEA) Assay for Intercellular Adhesion Molecule 1 (ICAM1) using HepaRG (AID 2283507). In outline: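 Readout is qRT-PCR mRNA level, normalized to three housekeeping genes and fitted bidirectionally against 0.5% DMSO vehicle. Human HepaRG cultures received compound for 48 h, top concentration 100 uM with half-log dilutions.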

Read-out in assay [10]: Interleukin 6 (IL6), IL6 (gene 3569)
As to the kind of experiment: LTEA_HepaRG_IL6: Life Technologies and Expression Analysis (LTEA) Assay for Interleukin 6 (IL6) using HepaRG (AID 2283509). In outline:
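Changes in IL6 mRNA, up or down relative to 0.5% DMSO controls, were derived from concentration-response curves in human HepaRG cells treated for 48 h at up to 100 uM, with ACTB, GAPDH and POLR2A as normalizers.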

Read-out in assay [11]: Interleukin 6 Receptor (IL6R), IL6R (gene 3570)
As to the kind of experiment: LTEA_HepaRG_IL6R: Life Technologies and Expression Analysis (LTEA) Assay for Interleukin 6 Receptor (IL6R) using HepaRG (AID 2283510). In outline:
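HepaRG, 48 h exposure, 8-pt half-log series, top 100 uM, 0.5% DMSO vehicle, duplicates. Read-out: TaqMan qRT-PCR of IL6R transcript, housekeeping-gene normalized. Gain or loss fitted relative to DMSO baseline.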

Read-out in assay [12]: Potassium channel subfamily K member 1 (KCNK1), KCNK1 (gene 3775)
The assay is described as follows: LTEA_HepaRG_KCNK1: Life Technologies and Expression Analysis (LTEA) Assay for Potassium channel subfamily K member 1 (KCNK1) using HepaRG (AID 2283511). In outline: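 Human HepaRG cultures receive test chemicals for 48 h in 0.5% DMSO, top concentration 100 uM with half-log dilutions. Induction or suppression of KCNK1 mRNA relative to DMSO is derived by bidirectional fitting of qRT-PCR data.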

Read-out in assay [13]: Keratin 19 (KRT19), KRT19 (gene 3880)
As to the kind of experiment: LTEA_HepaRG_KRT19: Life Technologies and Expression Analysis (LTEA) Assay for Keratin 19 (KRT19) using HepaRG (AID 2283512). In outline: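 KRT19 transcript levels, measured by Fluidigm qRT-PCR against three housekeeping genes, are fitted for gain or loss of signal relative to DMSO. Human HepaRG cells receive test chemicals (top 100 uM, half-log steps, 0.5% DMSO) for 48 hours.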

Read-out in assay [14]: JUN Transcription Factor, JUN (gene 3725)
The assay is described as follows: LTEA_HepaRG_JUN: Life Technologies and Expression Analysis (LTEA) Assay for JUN Transcription Factor using HepaRG (AID 2283513). In outline: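 HepaRG, 48 h exposure, 8-pt half-log series top 100 uM, 0.5% DMSO, duplicate. JUN mRNA by qRT-PCR (Fluidigm), housekeeping-normalized (ACTB/GAPDH/POLR2A); bidirectional curve fit vs DMSO baseline.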

Read-out in assay [15]: Lipase C (LIPC), LIPC (gene 3990)
As to the kind of experiment: LTEA_HepaRG_LIPC: Life Technologies and Expression Analysis (LTEA) Assay for Lipase C (LIPC) using HepaRG (AID 2283514). In outline: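 In this multiplexed gene-expression screen, human HepaRG cultures received test chemicals for 48 h across eight concentrations with 100 uM highest, in duplicate. Values reflect LIPC mRNA induction or suppression versus DMSO vehicle, from normalized qRT-PCR.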

Read-out in assay [16]: Lipoprotein lipase (LPL), LPL (gene 4023)
The assay is described as follows: LTEA_HepaRG_LPL: Life Technologies and Expression Analysis (LTEA) Assay for Lipoprotein lipase (LPL) using HepaRG (AID 2283515). In short, it runs like this: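 Concentration-response testing used half-log steps from 100 uM in 0.5% DMSO on human HepaRG cells, 48 h, duplicate wells. Phenobarbital 1 mM served as induction control; LPL mRNA was normalized to ACTB, GAPDH, POLR2A.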

Read-out in assay [17]: matrix metalloproteinase-10 (MMP10), MMP10 (gene 4319)
As to the kind of experiment: LTEA_HepaRG_MMP10: Life Technologies and Expression Analysis (LTEA) Assay for matrix metalloproteinase-10 (MMP10) using HepaRG (AID 2283517). In outline:
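In differentiated HepaRG cultures kept in 0.5% DMSO, test chemicals act for 48 h over an eight-point range with a top dose of 100 uM. Expression is then quantified by TaqMan RT-PCR against ACTB, GAPDH and POLR2A.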

In general, AC50 refers to the concentration giving half of the maximal activity seen.

SMILES strings stand for the structures. Calls of active or inactive are those of the source. How the source made its calls: active means hit-call score of the fitted dose curve at least 0.9, where 1 is the maximum; inactive means score below 0.9.

Hypoxia-inducible factor 1-alpha (Homo sapiens), sequence (Q16665 whole entry, looked up): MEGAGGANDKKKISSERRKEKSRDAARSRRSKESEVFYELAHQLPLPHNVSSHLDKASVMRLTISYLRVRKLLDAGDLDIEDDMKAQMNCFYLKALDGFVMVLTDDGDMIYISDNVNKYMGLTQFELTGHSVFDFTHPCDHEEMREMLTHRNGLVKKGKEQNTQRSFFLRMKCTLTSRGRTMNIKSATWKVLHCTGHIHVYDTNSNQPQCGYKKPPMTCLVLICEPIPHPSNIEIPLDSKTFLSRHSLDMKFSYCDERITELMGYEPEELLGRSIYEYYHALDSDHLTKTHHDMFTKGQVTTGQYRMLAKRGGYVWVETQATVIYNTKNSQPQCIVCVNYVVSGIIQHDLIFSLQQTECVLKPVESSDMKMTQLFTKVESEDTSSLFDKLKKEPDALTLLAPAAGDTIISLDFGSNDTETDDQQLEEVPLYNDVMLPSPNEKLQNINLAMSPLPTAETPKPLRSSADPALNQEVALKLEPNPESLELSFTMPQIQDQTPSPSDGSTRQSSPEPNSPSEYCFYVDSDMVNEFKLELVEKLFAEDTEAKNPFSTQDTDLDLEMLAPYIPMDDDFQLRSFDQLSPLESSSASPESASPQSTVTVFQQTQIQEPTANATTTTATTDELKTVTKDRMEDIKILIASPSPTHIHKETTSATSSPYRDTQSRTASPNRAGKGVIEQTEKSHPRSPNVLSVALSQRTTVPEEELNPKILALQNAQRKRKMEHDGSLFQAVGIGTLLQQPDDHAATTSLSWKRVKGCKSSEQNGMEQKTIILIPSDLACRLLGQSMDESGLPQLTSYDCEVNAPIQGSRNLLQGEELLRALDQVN

As to `CCCCNC(=O)n1c(NC(=O)OC)nc2ccccc21`, the call in [1], in assay [2], in assay [3], in [4], in [5] and in assay [6] was inactive. The compound was classed as inactive (in assay [7]; with HGF (gene 3082); in assay [8]; in assay [9]; in assay [10]; in [11]). The result in assay [12], in [13], in assay [14], in assay [15], in assay [16] and in assay [17] was inactive.

Consider `CCOC(=O)CC(SP(=S)(OC)OC)C(=O)OCC` (stereo unspecified), for which the compound was classed as inactive in assay [1], in [2], in assay [3], in [4], in assay [5] and in [6]. Also, the result (in assay [7]; in the assay with HGF (gene 3082); in [8]; in assay [9]; in [10]; in assay [11]) was inactive. In addition, the outcome in assay [12], in assay [13], in [14], in assay [15], in assay [16] and in assay [17] was inactive.

Regarding `CCOc1cc(Oc2ccc(C(F)(F)F)cc2Cl)ccc1[N+](=O)[O-]`, the result in [1], in [2], in assay [4], in assay [5], in assay [6] and in assay [10] was inactive. The result in assay [11] and in assay [14] was inactive. Moreover, the AC50 is 50 µM (active) in [3]; 41.9 µM (active) in assay [7]; 50 µM (active) in assay [8]; 50 µM (active) in [9]; 30 µM (active) in [12]; 33.8 µM (active) in assay [13]. The results for the AC50 in [15], in [16] and in [17] were 34.9 µM (active), 21.4 µM (active) and 50 µM (active), respectively.

On to `CCOC(=O)C(Cl)Cc1cc(-n2nc(C)n(C(F)F)c2=O)c(F)cc1Cl` (stereo unspecified), for which the outcome in assay [1], in assay [2], in [3], in assay [4], in assay [5] and in assay [6] was inactive. Also, the outcome (in assay [7]; with HGF (gene 3082); in [8]; in [9]; in assay [10]; in assay [11]) was inactive. Also, the compound was called inactive in assay [12], in assay [13], in assay [14], in [16] and in assay [17].

As to `COC(=O)C(C)Oc1ccc(Oc2ccc(Cl)cc2Cl)cc1` (stereo unspecified), the compound was classed as inactive in assay [1], in assay [2], in assay [3], in [4], in [5] and in assay [6]. Further, the outcome (with HGF (gene 3082); in assay [8]; in assay [9]; in assay [10]; in [11]; in [12]) was inactive. The outcome in [14], in assay [15] and in assay [17] was inactive. In addition, the AC50 was 17.5 µM (active) in [7], 77 µM (active) in [13] and 27.6 µM (active) in assay [16].

Consider `CC(C)Oc1cc(-n2nc(C(C)(C)C)oc2=O)c(Cl)cc1Cl`, for which the AC50 in assay [1] was 86.2 µM (active); in [2], 77.8 µM (active); in assay [3] it was 50 µM (active); in assay [7] it was 61.9 µM (active); in assay [8] it was 28.7 µM (active); in assay [13], 50 µM (active). Also, the AC50 was 50 µM (active) in assay [15] and 85.5 µM (active) in assay [16]. In addition, the compound was classed as inactive (in [4]; in [5]; in assay [6]; with HGF (gene 3082); in [9]; in assay [10]). In addition, the compound was classed as inactive in [11], in [12], in assay [14] and in assay [17].
